The target of test [1] is Rap guanine nucleotide exchange factor 3 (Homo sapiens) (UniProt O95398). The test can be described thus: Confirmatory qHTS for antagonist of cAMP-regulated guanine nucleotide exchange factor 3 (EPAC1) (AID 1645880). Also: nearly all actives have a fitted effect of over 55% in size. Also: potency is read from the fitted curve at half-maximal effect. An outline of the steps:
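Nucleotide exchange uses 100 nM EPAC1, 250 nM RAP1B-BODIPY-GDP and 50 uM GDP, with compounds in a concentration-titration series. After 5 min at room temperature, fluorescence (480 nm ex/540 nm em) is read every 5 min for 30 min. Data are normalized to control ATA and DMSO.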

Test [2] has the same target. Briefly: Confirmatory qHTS for agonist of cAMP-regulated guanine nucleotide exchange factor 3 (EPAC1) (AID 1645881). Also: nearly all actives have a fitted effect of over 75% in size. Also: potency is read from the fitted curve at half-maximal effect.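 As to activation: EPAC1 catalysed release of BODIPY-GDP from Rap1B seen as fluorescence loss; 100% = effect of cAMP agonist control.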 On the technique in general: qHTS replaces the single test concentration by a dilution series.
For test [3], the target named is Rap guanine nucleotide exchange factor 4 (Homo sapiens) (UniProt Q8WZA2). The test can be described thus: Confirmatory qHTS for agonist of cAMP-regulated guanine nucleotide exchange factor 4 (EPAC2) (AID 1645884).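 Also: nucleotide exchange releases bodipy-GDP from Rap1 and this lowers its fluorescence; nearly all actives have a fitted effect of over 65% in size.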 Also: potency is read from the fitted curve at half-maximal effect. As to activation: % is scaled to controls: 0 for no effect and ±100 for the full control effect.
Sequence of Rap guanine nucleotide exchange factor 4 (Homo sapiens) (Q8WZA2 whole entry, looked up): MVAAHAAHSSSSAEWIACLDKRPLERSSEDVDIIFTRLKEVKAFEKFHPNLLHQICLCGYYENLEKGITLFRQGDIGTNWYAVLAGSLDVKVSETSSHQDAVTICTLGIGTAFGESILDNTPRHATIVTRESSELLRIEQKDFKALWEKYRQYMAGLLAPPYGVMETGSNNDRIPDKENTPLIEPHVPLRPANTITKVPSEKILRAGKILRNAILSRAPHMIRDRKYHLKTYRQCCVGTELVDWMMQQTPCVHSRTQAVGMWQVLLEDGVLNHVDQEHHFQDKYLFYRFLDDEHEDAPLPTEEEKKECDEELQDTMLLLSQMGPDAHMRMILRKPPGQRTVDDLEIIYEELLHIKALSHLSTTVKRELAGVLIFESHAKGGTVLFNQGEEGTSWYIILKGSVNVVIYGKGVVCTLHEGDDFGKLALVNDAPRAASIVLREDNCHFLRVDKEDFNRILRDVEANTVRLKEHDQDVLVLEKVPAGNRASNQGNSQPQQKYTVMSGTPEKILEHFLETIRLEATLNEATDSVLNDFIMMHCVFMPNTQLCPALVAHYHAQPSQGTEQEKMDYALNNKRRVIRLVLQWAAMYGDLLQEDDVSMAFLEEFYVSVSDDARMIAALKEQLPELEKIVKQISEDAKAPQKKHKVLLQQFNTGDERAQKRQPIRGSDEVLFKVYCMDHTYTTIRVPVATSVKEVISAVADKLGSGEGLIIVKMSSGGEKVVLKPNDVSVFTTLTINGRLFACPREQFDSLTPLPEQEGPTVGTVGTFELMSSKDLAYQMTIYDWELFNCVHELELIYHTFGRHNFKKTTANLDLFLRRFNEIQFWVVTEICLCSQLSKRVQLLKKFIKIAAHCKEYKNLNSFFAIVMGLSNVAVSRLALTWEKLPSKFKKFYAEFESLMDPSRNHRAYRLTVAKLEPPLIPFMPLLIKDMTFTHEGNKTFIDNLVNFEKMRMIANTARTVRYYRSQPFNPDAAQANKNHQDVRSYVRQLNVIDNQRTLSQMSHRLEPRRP
Test [4] has the same target. Briefly: Confirmatory qHTS for antagonist of cAMP-regulated guanine nucleotide exchange factor 4 (EPAC2) (AID 1645885). Also: nearly all actives have a fitted effect of over 25% in size. Also: potency is read from the fitted curve at half-maximal effect. As to activity change, negative = inhibition: % is scaled to controls: 0 for no effect and ±100 for the full control effect.
For test [5], the target named is Rap guanine nucleotide exchange factor 3 (Homo sapiens) (UniProt O95398). The test can be described thus: Counterscreen qHTS for antagonist of cAMP-regulated guanine nucleotide exchange factor 3 (EPAC1) (AID 1645888).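 Also: fluorescence loss as bound BODIPY-GDP is released from Rap1B; % of control where 0% means no effect.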 The method, boiled down:
(§1)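 Rap1B–BODIPY-GDP (250 nM) with 50 uM GDP; compounds pin-transferred to 9.74 nM–152 uM final (activator) or from 7.32 nM upwards (inhibitor). Fluorescence Ex/Em 480/540 nm read at 5 and 30 min, then after adding cAMP or buffer, at room temperature.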
Background: Counterscreens check selectivity or assay interference.

The target is the same in test [6]. Briefly: Counterscreen qHTS for agonist of cAMP-regulated guanine nucleotide exchange factor 3 (EPAC1) (AID 1645889). Also: nearly all actives have a fitted effect of over 40% in size. Also: potency is read from the fitted curve at half-maximal effect. As to activation: % of control where 0% means no effect. An outline of the steps: as §1

Inconclusive results are not listed. A number with no mark means an inactive call. Active and inactive are the calls of the source. Calls follow the shape of the dose curve; as a rule, active = well fitted curve in the direction sought with a large enough effect; inconclusive = small, poorly fitted or top-dose-only effect, or another doubt; inactive = no such curve, though single readings can be large; an effect the other way counts as inactive or inconclusive.

Sequence of Rap guanine nucleotide exchange factor 3 (Homo sapiens) (O95398 whole entry, looked up): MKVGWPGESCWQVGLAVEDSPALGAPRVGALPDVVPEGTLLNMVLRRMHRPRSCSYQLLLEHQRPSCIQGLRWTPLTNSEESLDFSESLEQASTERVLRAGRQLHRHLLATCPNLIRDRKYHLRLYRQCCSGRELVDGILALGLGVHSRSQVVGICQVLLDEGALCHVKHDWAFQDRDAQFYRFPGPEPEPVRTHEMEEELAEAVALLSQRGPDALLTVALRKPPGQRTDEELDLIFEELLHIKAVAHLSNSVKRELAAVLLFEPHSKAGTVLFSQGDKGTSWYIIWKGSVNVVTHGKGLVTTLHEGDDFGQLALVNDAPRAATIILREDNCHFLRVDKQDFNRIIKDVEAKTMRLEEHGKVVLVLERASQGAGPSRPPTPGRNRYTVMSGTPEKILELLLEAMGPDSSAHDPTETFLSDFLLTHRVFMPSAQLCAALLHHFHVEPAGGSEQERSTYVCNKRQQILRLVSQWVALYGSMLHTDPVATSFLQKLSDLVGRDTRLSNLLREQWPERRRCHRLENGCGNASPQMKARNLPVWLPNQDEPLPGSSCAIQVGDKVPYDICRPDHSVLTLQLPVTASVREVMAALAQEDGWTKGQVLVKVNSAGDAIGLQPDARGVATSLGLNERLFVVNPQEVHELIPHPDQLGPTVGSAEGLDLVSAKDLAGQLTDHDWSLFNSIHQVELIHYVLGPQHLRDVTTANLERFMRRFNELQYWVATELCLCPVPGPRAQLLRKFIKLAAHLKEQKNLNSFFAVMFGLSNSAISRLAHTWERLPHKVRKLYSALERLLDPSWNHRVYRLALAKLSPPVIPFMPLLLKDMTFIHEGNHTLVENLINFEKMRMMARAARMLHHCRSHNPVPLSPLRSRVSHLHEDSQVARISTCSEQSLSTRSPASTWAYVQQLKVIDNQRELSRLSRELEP

With `N#Cc1c(-c2ccccc2)nc(SCC(=O)Nc2ccc(OC(F)(F)Cl)cc2)[nH]c1=O`, the Potency in test [1] is 67.5 µM (active); in test [4], 12 µM (active). The Potency result in test [2], in test [3], in test [5] and in test [6] was “inactive” in each case.

For `Cc1ccc(C(=O)ONc2ccc(N=NC(=O)c3ccccc3O)cc2)cc1`, in test [1], the Potency was 7.57 µM (active). Further, the Potency entry in test [2], in test [3], in test [4], in test [5] and in test [6] was “inactive” each time.

Regarding `O=C(CCC(=O)N1CCSc2ccccc21)NCc1cccc(Cl)c1`, the Potency entry in test [1], in test [2] and in test [4] was “inactive” each time. In addition, the activation is 1.67% [at 17.1 µM, percent relative to cAMP agonist control] in test [3] and 22.1% [at 30.8 µM] in test [6]. The activity change, negative = inhibition in test [5] is 1.86% [at 30.8 µM].

As for `O=C1c2cccc3cccc(c23)N1Cc1ccc(F)cc1`, the Potency result in test [1], in test [2] and in test [4] was “inactive” in each case. Further, the activation was 1.12% [at 17.1 µM, percent relative to cAMP agonist control] in test [3] and 4.85% [at 30.8 µM] in test [6]. Moreover, the activity change, negative = inhibition in test [5] was -16.7% [at 30.8 µM].

For the compound `COc1cc(C2c3c(oc4ccccc4c3=O)C(=O)N2c2nc(C)c(C)s2)ccc1O` (centres undefined), the Potency entry in test [1], in test [2], in test [3], in test [4], in test [5] and in test [6] was “inactive” in each case.

`Cc1ccccc1OCCC(=O)OCC(=O)N1CCN(S(=O)(=O)c2ccc(Cl)cc2)CC1`: the Potency result in test [1], in test [2] and in test [4] was “inactive” in each case. For the same compound, the activation is 7.52% [at 17.1 µM, percent relative to cAMP agonist control] in test [3] and 26.1% [at 30.8 µM] in test [6]. Further, the activity change, negative = inhibition in test [5] was -4.15% [at 30.8 µM].

Consider `COc1ccc(N2CCN(C(=O)CCc3ccccc3OC)CC2)cc1`, for which the Potency result in test [1], in test [2], in test [3], in test [4], in test [5] and in test [6] was “inactive” throughout.

As for `Cc1ccc(S(=O)(=O)N2[C@@H](c3ccc(Br)cc3)C(C(=O)O)=CC[C@H]2c2ccc(Cl)cc2)cc1`, the Potency in test [1] was 75.7 µM (active). In addition, the Potency entry in test [2], in test [3], in test [4], in test [5] and in test [6] was “inactive” each time.

Consider `c1ccc(OCCCn2ccnc2)cc1`, for which the Potency entry in test [1], in test [2], in test [3], in test [4], in test [5] and in test [6] was “inactive” in each case.

With `Cc1nc(N)sc1C(=O)N1N=N1`, the Potency entry in test [1], in test [2], in test [3], in test [4], in test [5] and in test [6] was “inactive” in each case.

For `COCCCn1c(=O)/c(=C\c2ccc(OC(F)F)c(OC)c2)s/c1=C(/C#N)C(N)=O`, the Potency result in test [1], in test [2], in test [3], in test [4], in test [5] and in test [6] was “inactive” throughout.

As for `CN(Cc1ccc(F)cc1)C(=O)c1cccc(OCc2ccccc2)c1`, the Potency entry in test [1], in test [2] and in test [4] was “inactive” throughout. The activation was 10.9% [at 17.1 µM, percent relative to cAMP agonist control] in test [3] and -0.388% [at 30.8 µM] in test [6]. Further, in test [5], the activity change, negative = inhibition was 1.29% [at 30.8 µM].

Take `CCOC(=O)c1cc(C(C)(C)C)nc(SC)c1C#N`: the Potency result in test [1], in test [2], in test [3], in test [4], in test [5] and in test [6] was “inactive” each time.

Take `CCOC(=O)c1ccc(-c2ccc(/C=C(\C#N)C(=O)Nc3c(C)cccc3Cl)o2)cc1`: the Potency in test [1] was 75.7 µM (active). In addition, the Potency result in test [2], in test [3], in test [4], in test [5] and in test [6] was “inactive” throughout.

Turning to `CCc1cccc(C)c1Nc1c(-c2cccs2)nc2ncccn12`, the Potency entry in test [1], in test [2], in test [3], in test [4] and in test [5] was “inactive” throughout.

Turning to `COc1ccc(NC(=O)CS(=O)(=O)Cc2ccccc2)c([N+](=O)[O-])c1`, the Potency result in test [1], in test [2] and in test [4] was “inactive” in each case. The activation was 7.06% [at 17.1 µM, percent relative to cAMP agonist control] in test [3] and 8.04% [at 30.8 µM] in test [6]. In addition, the activity change, negative = inhibition in test [5] is -9.05% [at 30.8 µM].

In the case of `O=C(NC1CCN(Cc2ccccc2)CC1)c1cn(-c2ccccc2)nc1-c1cccnc1`, the Potency entry in test [1], in test [2], in test [3], in test [4], in test [5] and in test [6] was “inactive” each time.

`CN1/C(=C\C=C2/SC(=S)NC2=O)C(C)(C)c2ccccc21`: the Potency entry in test [1] and in test [5] was “inactive” each time. Also, the Potency in test [2] was 79.4 µM (active); in test [3], 79.4 µM (active); in test [4], 7.57 µM (active); in test [6], 70.8 µM (active).

As for `Cc1cc(NCc2ccco2)n2c(nc3ccccc32)c1C#N`, the Potency result in test [1], in test [2], in test [3], in test [4], in test [5] and in test [6] was “inactive” throughout.

Take `CC(C)(C(=O)N1CCC1(C)C(=O)NS(=O)(=O)c1ccccc1Cl)c1ccccc1` (centres undefined): the Potency result in test [1], in test [2] and in test [4] was “inactive” each time. The activation in test [3] is 3.96% [at 17.1 µM, percent relative to cAMP agonist control]; in test [6], 1.99% [at 30.8 µM]. For the same compound, the activity change, negative = inhibition in test [5] was 0.723% [at 30.8 µM].
